Columns and labels:
Assay in all cases: DAPPL (digital affinity profiling via proximity ligation, sequencing); 10 mM Tris-HCl pH 7.5, 50 mM NaCl, 1 mM DTT, 4% glycerol, room temperature, 30 min; GST-TFs on glutathione beads, 16-mer random dsDNA library, 0.1% formaldehyde crosslink after washing; high values mean tight binding
FLI1 = target: T1, FLI1 (Homo sapiens, UniProt Q01543 1-452); settings: protein: recombinant; tags: N-terminal GST; dsDNA, one strand shown
T1 sequence: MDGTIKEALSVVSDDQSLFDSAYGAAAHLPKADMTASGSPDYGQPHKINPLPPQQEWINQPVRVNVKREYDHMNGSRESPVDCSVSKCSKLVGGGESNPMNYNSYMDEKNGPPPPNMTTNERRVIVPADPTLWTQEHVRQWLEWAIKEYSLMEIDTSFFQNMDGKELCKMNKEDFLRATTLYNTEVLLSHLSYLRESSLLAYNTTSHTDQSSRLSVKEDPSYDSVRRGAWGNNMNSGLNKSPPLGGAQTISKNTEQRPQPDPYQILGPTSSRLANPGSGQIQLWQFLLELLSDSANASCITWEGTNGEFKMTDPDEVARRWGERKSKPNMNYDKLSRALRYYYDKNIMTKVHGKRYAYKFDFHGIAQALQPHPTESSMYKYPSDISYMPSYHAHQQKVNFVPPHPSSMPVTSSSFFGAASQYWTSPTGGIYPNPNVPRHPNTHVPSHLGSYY
Procedure, shortened: (§1)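 Pools of DNA-barcoded human transcription factors, expressed in yeast as GST fusions on glutathione beads and combined with a tag-only sample, were incubated with 200 nmole of a 16-mer random double-stranded DNA library. Incubation took 30 min at room temperature in Tris/NaCl/DTT/glycerol buffer and was followed by washing, 0.1% formaldehyde crosslinking, proximity ligation (BsaI/T4 ligase, 1 h, 37 °C), PCR amplification and sequencing on an Illumina NextSeq500. Binding signal is the ratio of a hexamer's read frequency for a factor to its frequency for the tag-only sample.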

ELK1 = target: T2, ELK1 (Homo sapiens, UniProt P19419 1-428); settings: protein: recombinant; tags: N-terminal GST; dsDNA, one strand shown
T2 sequence: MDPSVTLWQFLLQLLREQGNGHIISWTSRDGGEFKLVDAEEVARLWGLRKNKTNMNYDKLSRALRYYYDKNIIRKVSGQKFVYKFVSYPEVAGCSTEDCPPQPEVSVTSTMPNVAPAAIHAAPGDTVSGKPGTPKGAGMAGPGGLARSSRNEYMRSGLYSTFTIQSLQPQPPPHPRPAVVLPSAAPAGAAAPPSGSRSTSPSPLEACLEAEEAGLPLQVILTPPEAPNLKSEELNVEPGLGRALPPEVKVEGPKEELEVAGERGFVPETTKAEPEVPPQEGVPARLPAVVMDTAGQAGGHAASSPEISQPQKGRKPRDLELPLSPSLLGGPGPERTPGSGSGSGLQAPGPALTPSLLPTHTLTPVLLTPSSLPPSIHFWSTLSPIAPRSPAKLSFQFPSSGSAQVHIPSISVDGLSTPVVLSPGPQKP
Procedure, shortened: as §1

GABPA = target: T3, GABPA (Homo sapiens, UniProt Q06546 1-454); settings: protein: recombinant; tags: N-terminal GST; dsDNA, one strand shown
T3 sequence: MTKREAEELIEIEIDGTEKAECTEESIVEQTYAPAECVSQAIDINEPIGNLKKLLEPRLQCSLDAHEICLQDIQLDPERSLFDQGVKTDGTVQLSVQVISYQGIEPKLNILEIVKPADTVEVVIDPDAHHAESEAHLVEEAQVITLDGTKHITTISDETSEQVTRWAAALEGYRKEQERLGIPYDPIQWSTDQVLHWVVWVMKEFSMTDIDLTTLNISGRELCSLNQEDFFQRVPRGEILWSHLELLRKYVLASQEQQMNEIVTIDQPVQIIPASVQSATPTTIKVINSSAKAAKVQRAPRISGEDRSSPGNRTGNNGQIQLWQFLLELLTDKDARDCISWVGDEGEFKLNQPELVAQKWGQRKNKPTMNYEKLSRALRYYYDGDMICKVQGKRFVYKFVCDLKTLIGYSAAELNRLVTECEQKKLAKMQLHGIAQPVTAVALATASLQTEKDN
Procedure, shortened: as §1

ERG = target: T4, ERG (Homo sapiens, UniProt P11308 1-479); settings: protein: recombinant; tags: N-terminal GST; dsDNA, one strand shown
T4 sequence: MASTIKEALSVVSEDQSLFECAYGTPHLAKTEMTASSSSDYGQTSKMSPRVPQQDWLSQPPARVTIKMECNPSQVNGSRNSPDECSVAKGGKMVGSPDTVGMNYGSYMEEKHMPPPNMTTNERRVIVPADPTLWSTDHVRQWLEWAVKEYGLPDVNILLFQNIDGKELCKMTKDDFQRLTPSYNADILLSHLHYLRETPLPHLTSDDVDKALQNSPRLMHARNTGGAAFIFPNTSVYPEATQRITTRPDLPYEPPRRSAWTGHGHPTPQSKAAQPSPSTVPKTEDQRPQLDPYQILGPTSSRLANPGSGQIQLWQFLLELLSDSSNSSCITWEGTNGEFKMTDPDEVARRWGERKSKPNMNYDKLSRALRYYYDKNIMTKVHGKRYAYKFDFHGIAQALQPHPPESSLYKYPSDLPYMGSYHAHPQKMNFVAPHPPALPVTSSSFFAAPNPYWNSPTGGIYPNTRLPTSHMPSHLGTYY
Procedure, shortened: as §1

ELF1 = ELF1 (Homo sapiens, UniProt P32519 1-619); settings: protein: recombinant; tags: N-terminal GST; dsDNA, one strand shown
ELF1, sequence (P32519 whole entry): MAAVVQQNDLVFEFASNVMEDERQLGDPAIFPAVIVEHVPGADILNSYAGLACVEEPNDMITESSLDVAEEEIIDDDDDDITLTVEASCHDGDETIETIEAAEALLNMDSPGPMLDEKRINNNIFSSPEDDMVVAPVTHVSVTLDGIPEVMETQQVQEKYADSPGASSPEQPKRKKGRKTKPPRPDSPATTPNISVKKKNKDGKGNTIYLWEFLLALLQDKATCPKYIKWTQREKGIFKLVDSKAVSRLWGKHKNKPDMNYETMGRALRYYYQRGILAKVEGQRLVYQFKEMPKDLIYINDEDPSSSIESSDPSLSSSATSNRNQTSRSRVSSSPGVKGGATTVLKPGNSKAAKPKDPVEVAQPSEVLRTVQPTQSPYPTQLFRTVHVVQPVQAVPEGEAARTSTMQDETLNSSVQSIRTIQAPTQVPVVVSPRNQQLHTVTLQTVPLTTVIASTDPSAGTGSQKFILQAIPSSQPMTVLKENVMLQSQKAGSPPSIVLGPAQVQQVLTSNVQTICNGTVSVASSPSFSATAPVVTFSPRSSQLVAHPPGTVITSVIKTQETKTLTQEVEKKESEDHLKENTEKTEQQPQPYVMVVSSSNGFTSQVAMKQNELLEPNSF
Procedure, shortened: as §1

EHF = target: T5, EHF (Homo sapiens, UniProt Q9NZC4 1-300); settings: protein: recombinant; tags: N-terminal GST; dsDNA, one strand shown
T5 sequence: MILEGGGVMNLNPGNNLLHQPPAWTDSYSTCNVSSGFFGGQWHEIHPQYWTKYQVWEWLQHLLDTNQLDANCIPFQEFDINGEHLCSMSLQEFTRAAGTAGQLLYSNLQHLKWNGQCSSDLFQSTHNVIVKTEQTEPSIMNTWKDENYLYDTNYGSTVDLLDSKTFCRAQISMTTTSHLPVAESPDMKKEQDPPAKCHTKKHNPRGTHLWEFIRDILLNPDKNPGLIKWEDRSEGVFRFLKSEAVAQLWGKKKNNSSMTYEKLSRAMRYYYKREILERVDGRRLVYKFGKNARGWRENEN
Procedure, shortened: as §1

SPI1 = SPI1 (Homo sapiens, UniProt P17947 1-270); settings: protein: recombinant; tags: N-terminal GST; dsDNA, one strand shown
Procedure, shortened: as §1

SPIB = SPIB (Homo sapiens, UniProt Q01892 1-262); settings: protein: recombinant; tags: N-terminal GST; dsDNA, one strand shown
SPIB, sequence (Q01892 whole entry): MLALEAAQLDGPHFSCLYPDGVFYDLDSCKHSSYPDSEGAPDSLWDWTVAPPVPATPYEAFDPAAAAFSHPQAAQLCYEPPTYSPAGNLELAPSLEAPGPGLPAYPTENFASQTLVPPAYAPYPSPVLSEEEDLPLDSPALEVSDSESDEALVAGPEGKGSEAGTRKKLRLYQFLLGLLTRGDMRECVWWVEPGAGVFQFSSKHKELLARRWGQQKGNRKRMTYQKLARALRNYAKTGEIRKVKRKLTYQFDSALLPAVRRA
Procedure, shortened: as §1

ELK3 = target: T6, ELK3 (Homo sapiens, UniProt P41970 1-407); settings: protein: recombinant; tags: N-terminal GST; dsDNA, one strand shown
T6 sequence: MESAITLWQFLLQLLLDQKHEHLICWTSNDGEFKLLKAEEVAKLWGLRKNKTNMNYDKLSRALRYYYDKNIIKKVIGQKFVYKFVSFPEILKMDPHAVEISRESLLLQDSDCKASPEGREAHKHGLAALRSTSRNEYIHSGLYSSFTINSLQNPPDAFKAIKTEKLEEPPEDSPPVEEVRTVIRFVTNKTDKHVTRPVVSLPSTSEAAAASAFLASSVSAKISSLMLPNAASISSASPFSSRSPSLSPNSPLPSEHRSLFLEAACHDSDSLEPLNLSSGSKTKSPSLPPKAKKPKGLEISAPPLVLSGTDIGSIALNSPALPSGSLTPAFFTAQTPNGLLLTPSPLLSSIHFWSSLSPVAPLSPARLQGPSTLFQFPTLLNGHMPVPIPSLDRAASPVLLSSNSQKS
Procedure, shortened: as §1

FEV = target: T7, FEV (Homo sapiens, UniProt Q99581 1-238); settings: protein: recombinant; tags: N-terminal GST; dsDNA, one strand shown
T7 sequence: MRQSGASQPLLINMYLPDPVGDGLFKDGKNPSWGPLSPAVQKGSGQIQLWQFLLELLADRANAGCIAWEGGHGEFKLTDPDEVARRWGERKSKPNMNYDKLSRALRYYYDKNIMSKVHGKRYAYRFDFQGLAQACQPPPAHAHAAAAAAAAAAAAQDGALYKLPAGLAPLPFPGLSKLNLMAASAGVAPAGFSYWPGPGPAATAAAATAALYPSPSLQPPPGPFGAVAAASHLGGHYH
Procedure, shortened: as §1

ETV5 = ETV5 (Homo sapiens, UniProt P41161 1-510); settings: protein: recombinant; tags: N-terminal GST; dsDNA, one strand shown
ETV5, sequence (P41161 whole entry): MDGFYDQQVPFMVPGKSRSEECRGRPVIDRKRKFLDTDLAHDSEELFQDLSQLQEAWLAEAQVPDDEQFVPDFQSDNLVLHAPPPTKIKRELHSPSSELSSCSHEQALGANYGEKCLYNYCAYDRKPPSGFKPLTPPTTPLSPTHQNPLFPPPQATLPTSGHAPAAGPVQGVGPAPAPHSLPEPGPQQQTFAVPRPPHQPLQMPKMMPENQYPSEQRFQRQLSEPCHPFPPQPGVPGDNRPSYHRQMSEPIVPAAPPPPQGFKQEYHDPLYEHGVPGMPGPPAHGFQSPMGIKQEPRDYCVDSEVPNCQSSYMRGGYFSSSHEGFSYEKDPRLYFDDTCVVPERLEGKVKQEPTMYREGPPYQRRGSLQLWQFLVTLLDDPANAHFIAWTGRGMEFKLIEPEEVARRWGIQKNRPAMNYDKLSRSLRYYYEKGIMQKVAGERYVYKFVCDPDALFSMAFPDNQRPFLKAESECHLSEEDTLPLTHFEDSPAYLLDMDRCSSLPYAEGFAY
Procedure, shortened: as §1

HSF1 = HSF1 (Homo sapiens, UniProt Q00613 1-529); settings: protein: recombinant; tags: N-terminal GST; chain copies: 3; dsDNA, one strand shown
HSF1, sequence (Q00613 whole entry): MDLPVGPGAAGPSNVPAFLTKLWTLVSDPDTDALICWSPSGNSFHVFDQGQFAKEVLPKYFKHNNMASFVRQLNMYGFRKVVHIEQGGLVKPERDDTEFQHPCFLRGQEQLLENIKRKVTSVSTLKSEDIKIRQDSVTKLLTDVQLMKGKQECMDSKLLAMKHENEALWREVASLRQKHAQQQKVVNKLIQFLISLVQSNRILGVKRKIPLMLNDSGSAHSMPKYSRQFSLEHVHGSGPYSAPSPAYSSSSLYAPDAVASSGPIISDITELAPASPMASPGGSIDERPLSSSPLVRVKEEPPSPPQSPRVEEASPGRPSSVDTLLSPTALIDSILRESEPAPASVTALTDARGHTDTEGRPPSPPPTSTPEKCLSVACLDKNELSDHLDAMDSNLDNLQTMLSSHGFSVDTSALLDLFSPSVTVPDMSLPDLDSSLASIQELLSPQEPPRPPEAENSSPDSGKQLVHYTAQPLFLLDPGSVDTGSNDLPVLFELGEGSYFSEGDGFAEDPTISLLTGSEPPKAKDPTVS
Procedure, shortened: as §1

SPIC = target: T8, SPIC (Homo sapiens, UniProt Q8N5J4 1-248); settings: protein: recombinant; tags: N-terminal GST; dsDNA, one strand shown
T8 sequence: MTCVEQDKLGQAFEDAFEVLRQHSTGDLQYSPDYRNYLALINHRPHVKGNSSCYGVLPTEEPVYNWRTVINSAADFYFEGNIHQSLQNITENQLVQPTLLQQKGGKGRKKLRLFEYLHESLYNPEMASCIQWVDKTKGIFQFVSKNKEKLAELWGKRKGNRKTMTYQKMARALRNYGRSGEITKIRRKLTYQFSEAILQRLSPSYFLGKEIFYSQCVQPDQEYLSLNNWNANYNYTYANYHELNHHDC
Procedure, shortened: as §1

ELF4 = ELF4 (Homo sapiens, UniProt Q99607 1-663); settings: protein: recombinant; tags: N-terminal GST; dsDNA, one strand shown
ELF4, sequence (Q99607 whole entry): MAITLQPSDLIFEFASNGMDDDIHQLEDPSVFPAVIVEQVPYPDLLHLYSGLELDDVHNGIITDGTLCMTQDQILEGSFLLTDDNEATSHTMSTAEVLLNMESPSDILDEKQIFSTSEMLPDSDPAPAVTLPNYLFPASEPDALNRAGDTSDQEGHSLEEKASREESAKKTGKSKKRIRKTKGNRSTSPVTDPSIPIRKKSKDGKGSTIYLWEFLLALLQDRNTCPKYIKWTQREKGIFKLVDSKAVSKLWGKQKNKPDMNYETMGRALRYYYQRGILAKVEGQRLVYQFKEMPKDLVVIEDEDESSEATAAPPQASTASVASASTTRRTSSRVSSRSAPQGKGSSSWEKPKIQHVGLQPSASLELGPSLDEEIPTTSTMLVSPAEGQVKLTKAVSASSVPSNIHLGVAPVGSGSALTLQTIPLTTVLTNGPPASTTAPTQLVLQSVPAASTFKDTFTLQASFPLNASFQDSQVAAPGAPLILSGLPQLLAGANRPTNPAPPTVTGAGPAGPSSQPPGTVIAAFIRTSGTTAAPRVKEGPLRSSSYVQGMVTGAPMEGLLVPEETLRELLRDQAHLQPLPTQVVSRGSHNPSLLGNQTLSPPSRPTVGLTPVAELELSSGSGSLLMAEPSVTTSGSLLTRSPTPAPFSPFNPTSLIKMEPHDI
Procedure, shortened: as §1

ELK4 = target: T9, ELK4 (Homo sapiens, UniProt P28324-2 1-405); settings: protein: recombinant; tags: N-terminal GST; dsDNA, one strand shown
T9 sequence: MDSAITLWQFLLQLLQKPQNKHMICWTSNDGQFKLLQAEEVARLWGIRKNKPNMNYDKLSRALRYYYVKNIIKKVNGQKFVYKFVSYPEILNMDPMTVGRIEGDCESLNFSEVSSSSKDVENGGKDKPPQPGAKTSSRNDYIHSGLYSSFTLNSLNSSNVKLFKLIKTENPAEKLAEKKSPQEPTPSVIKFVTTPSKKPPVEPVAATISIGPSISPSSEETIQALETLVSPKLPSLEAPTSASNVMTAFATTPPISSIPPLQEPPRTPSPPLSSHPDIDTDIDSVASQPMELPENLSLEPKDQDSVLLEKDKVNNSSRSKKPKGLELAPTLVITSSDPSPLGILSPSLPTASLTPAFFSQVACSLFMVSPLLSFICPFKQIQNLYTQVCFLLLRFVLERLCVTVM
Procedure, shortened: as §1

ETV2 = target: T10, ETV2 (Homo sapiens, UniProt O00321 1-342); settings: protein: recombinant; tags: N-terminal GST; dsDNA, one strand shown
T10 sequence: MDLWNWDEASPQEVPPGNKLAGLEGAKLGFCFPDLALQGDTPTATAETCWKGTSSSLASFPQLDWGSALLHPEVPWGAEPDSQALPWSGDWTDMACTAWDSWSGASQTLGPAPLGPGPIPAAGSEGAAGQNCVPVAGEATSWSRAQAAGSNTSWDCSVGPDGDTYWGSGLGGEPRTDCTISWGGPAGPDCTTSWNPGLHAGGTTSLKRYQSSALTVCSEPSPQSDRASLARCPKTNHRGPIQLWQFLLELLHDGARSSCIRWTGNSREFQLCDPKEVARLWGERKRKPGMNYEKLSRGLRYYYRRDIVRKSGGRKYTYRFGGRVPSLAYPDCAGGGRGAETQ
Procedure, shortened: as §1

ELF3 = target: T11, ELF3 (Homo sapiens, UniProt P78545 1-371); settings: protein: recombinant; tags: N-terminal GST; dsDNA, one strand shown
T11 sequence: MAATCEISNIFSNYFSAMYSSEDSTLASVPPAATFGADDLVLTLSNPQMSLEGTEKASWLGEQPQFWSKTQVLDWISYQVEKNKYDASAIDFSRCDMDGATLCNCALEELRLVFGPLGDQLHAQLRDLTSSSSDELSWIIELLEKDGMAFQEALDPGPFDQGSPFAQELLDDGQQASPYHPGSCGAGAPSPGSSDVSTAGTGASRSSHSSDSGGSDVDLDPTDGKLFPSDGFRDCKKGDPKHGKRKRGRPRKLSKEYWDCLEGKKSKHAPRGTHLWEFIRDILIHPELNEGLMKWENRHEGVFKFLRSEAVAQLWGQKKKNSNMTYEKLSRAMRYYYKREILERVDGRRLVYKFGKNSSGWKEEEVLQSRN
Procedure, shortened: as §1

CRX = CRX (Homo sapiens, UniProt O43186 1-299); settings: protein: recombinant; tags: N-terminal GST; dsDNA, one strand shown
CRX, sequence (O43186 whole entry): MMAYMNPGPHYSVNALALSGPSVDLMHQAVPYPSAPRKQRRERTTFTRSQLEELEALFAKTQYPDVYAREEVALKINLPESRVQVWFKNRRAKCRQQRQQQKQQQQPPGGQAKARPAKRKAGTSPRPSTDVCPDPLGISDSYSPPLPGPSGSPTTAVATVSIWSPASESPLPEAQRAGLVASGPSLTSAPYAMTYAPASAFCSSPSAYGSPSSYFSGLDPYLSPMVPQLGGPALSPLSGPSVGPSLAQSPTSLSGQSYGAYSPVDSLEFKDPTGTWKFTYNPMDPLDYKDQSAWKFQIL
Procedure, shortened: as §1

ETV1 = ETV1 (Homo sapiens, UniProt P50549 1-477); settings: protein: recombinant; tags: N-terminal GST; dsDNA, one strand shown
ETV1, sequence (P50549 whole entry): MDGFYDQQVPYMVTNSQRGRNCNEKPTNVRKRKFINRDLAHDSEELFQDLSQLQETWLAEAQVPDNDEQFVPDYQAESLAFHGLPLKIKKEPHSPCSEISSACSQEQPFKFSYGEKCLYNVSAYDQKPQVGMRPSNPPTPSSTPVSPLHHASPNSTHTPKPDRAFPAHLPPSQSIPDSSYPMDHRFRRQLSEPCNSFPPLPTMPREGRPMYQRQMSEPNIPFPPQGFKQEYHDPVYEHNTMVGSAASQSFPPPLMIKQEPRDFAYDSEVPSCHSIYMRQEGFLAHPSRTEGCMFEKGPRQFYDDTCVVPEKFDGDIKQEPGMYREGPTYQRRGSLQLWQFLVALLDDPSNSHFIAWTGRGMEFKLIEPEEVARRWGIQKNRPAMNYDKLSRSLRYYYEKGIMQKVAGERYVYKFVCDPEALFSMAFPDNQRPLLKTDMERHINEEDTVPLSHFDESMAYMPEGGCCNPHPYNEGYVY
Procedure, shortened: as §1

Question: Which binding signal (FLI1) does the source give for CCTTCT here?
Answer: 1.62 fold enrichment (6-mer frequency, TF over GST control)

Question: What about the binding signal (ELK1) of the same sequence?
Answer: 1.42 fold enrichment (6-mer frequency, TF over GST control)

Question: And the binding signal (GABPA)?
Answer: 1.6 fold enrichment (6-mer frequency, TF over GST control)

Question: And the binding signal (ERG)?
Answer: 1.54 fold enrichment (6-mer frequency, TF over GST control)

Question: What about the binding signal (ELF1) of the same sequence?
Answer: 1.63 fold enrichment (6-mer frequency, TF over GST control)

Question: And the binding signal (EHF)?
Answer: 1.67 fold enrichment (6-mer frequency, TF over GST control)

Question: What about the binding signal (SPI1) of the same sequence?
Answer: 1.67 fold enrichment (6-mer frequency, TF over GST control)

Question: What about the binding signal (SPIB) of the same sequence?
Answer: 1.56 fold enrichment (6-mer frequency, TF over GST control)

Question: And the binding signal (ELK3)?
Answer: 1.79 fold enrichment (6-mer frequency, TF over GST control)

Question: What about the binding signal (FEV) of the same sequence?
Answer: 1.59 fold enrichment (6-mer frequency, TF over GST control)

Question: What about the binding signal (ETV5) of the same sequence?
Answer: 1.59 fold enrichment (6-mer frequency, TF over GST control)

Question: And the binding signal (HSF1)?
Answer: 2.98 fold enrichment (6-mer frequency, TF over GST control)

Question: What about the binding signal (SPIC) of the same sequence?
Answer: 1.63 fold enrichment (6-mer frequency, TF over GST control)

Question: And the binding signal (ELF4)?
Answer: 1.76 fold enrichment (6-mer frequency, TF over GST control)

Question: And the binding signal (ELK4)?
Answer: 1.68 fold enrichment (6-mer frequency, TF over GST control)

Question: And the binding signal (ETV2)?
Answer: 1.65 fold enrichment (6-mer frequency, TF over GST control)

Question: What about the binding signal (ELF3) of the same sequence?
Answer: 1.54 fold enrichment (6-mer frequency, TF over GST control)

Question: What about the binding signal (CRX) of the same sequence?
Answer: 1.92 fold enrichment (6-mer frequency, TF over GST control)

Question: What about the binding signal (ETV1) of the same sequence?
Answer: 1.63 fold enrichment (6-mer frequency, TF over GST control)
